The text below walks through data of paper PMC5515408, “Sequence-specific DNA binding by MYC/MAX to low-affinity non-E-box motifs”.

In all, about 4,500 sequences were measured (“log2 normalized fluorescence”: median about -0.34, highest 2% from about 3.3 on). For the sample, the highest values were picked, then their nearest neighbours and some sequences at random.

Chain of MAX:MAX (p21) (P61244 other isoform, or with tags, fused parts or gaps): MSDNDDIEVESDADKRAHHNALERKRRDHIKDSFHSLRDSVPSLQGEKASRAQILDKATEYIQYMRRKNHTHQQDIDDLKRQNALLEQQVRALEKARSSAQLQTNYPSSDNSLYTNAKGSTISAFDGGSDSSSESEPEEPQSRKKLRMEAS

The experiment addresses MAX:MAX (p21) (human, UniProt P61244-2 1-151). As to the kind of experiment: protein-binding microarray (anti-MAX antibody); PBM: 15 mM Tris-HCl pH 7.5, 100 mM KCl, 0.075% NP40, 7.5 mM beta-mercaptoethanol, 375 ng/ul BSA, 8 ng/ul poly(dA-dT):(dA-dT), 550 ng complex, 60 min, room tempe; high values mean tight binding. The note with it: protein: recombinant; tags: 6xHis; chain copies: 2; label: 3' end of printed strand (linker) attached to glass slide; dsDNA, one strand shown. The procedure, abridged:
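Binding is reported as log2 normalized fluorescence. Recombinant His-tagged human MYC:MAX or MAX:MAX dimers expressed in E. coli (550 ng) were incubated with a custom Agilent glass array for 60 min at room temperature in Tris-KCl buffer, pH 7.5, containing NP40, BSA and poly(dA-dT) competitor. The array carried ~5000 unique 12-nt sequences, each spotted in triplicate and made double-stranded by primer extension, and bound protein was detected with anti-MAX and secondary antibodies and scanned at 543 nm.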
For “CCGGCTCACACGCGGTTTTAATAGCTAAGATTACTATATCGACG”, the binding signal is 3.17 log2 normalized fluorescence.
As for “CCGGCAGACACGTGATATTAATAGCTAAGATTACTATATCGACG”, the binding signal is 3.29 log2 normalized fluorescence.
In the case of “CCGGCTGATGTCCAGTATTAATAGCTAAGATTACTATATCGACG”, the binding signal was -0.249 log2 normalized fluorescence.
With “CCGGCTGAAGGATTGTATTAATAGCTAAGATTACTATATCGACG” the figure was -0.589 log2 normalized fluorescence.
With “CCGGCTGGCACGTGGCATTAATAGCTAAGATTACTATATCGACG” the figure was 3.03 log2 normalized fluorescence; with “CCGGCTGAGCAGGGGTATTAATAGCTAAGATTACTATATCGACG”, 0.451 log2 normalized fluorescence.
To “CCGGCTGAAGAGAGGTATTAATAGCTAAGATTACTATATCGACG” belongs -0.631 log2 normalized fluorescence; to “CCGGCAGACACTTAGTATTAATAGCTAAGATTACTATATCGACG”, 0.466 log2 normalized fluorescence; to “CCGGCTTACATGTGGAATTAATAGCTAAGATTACTATATCGACG”, 3.25 log2 normalized fluorescence.
As for “CCGGCTGAGGCGTCGTATTAATAGCTAAGATTACTATATCGACG”, the binding signal was -0.641 log2 normalized fluorescence.
Regarding “CCGGCTGACACGTGACCTTAATAGCTAAGATTACTATATCGACG”, the binding signal is 3.18 log2 normalized fluorescence.
To “CCGGCTGAGGGGGAGTATTAATAGCTAAGATTACTATATCGACG” belongs 1.48 log2 normalized fluorescence.
To “CCGGCTGAACGTACGTATTAATAGCTAAGATTACTATATCGACG” belongs -0.307 log2 normalized fluorescence; to “CCGGCTCTCACGTGGTATTAATAGCTAAGATTACTATATCGACG”, 3.5 log2 normalized fluorescence; to “CCGGCCGTCACGTGGTATTAATAGCTAAGATTACTATATCGACG”, 3.18 log2 normalized fluorescence.
With “CCGGCTGACCGCCGGTATTAATAGCTAAGATTACTATATCGACG” the figure was -0.241 log2 normalized fluorescence.
Take “CCGGCTGAAGCCTGGTATTAATAGCTAAGATTACTATATCGACG”: the binding signal is 0.476 log2 normalized fluorescence.
With “CCGGCTGAGGCCATGTATTAATAGCTAAGATTACTATATCGACG” the figure was 0.0723 log2 normalized fluorescence; with “CCGGCTTACACGTGGTATTAATAGCTAAGATTACTATATCGACG”, 3.3 log2 normalized fluorescence; with “CCGGCATACACGTGGTATTAATAGCTAAGATTACTATATCGACG”, 3.25 log2 normalized fluorescence.
With “CCGGCAGACACGTGGTGTTAATAGCTAAGATTACTATATCGACG” the figure was 3.28 log2 normalized fluorescence; with “CCGGCGATCACGTGGTATTAATAGCTAAGATTACTATATCGACG”, 3.19 log2 normalized fluorescence.
Regarding “CCGGCTGACACGTGTCTTTAATAGCTAAGATTACTATATCGACG”, the binding signal is 3.41 log2 normalized fluorescence.
With “CCGGCTGAACTCGGGTATTAATAGCTAAGATTACTATATCGACG” the figure was -0.618 log2 normalized fluorescence; with “CCGGCTACTATGCCATGTTAATAGCTAAGATTACTATATCGACG”, 0.457 log2 normalized fluorescence; with “CCGGCTGACACGTGGCTTTAATAGCTAAGATTACTATATCGACG”, 3.04 log2 normalized fluorescence.
Take “CCGGCTCTCACGTGGTCTTAATAGCTAAGATTACTATATCGACG”: the binding signal is 3.06 log2 normalized fluorescence.
For the sequence “CCGGCGGCCACGTGGTATTAATAGCTAAGATTACTATATCGACG”, the binding signal is 3.16 log2 normalized fluorescence.
With “CCGGCTGAACGCCTGTATTAATAGCTAAGATTACTATATCGACG” the figure was 0.727 log2 normalized fluorescence.
To “CCGGCTGAATGACCGTATTAATAGCTAAGATTACTATATCGACG” belongs 0.107 log2 normalized fluorescence.
For the sequence “CCGGCTGACATAGCGTATTAATAGCTAAGATTACTATATCGACG”, the binding signal was -0.366 log2 normalized fluorescence.
With “CCGGCTGACGTATCGTATTAATAGCTAAGATTACTATATCGACG” the figure was -0.167 log2 normalized fluorescence; with “CCGGCCGACACGTGCTTTTAATAGCTAAGATTACTATATCGACG”, 3.21 log2 normalized fluorescence.
Turning to “CCGGCTGAGAGCGTGTATTAATAGCTAAGATTACTATATCGACG”, the binding signal was 2.11 log2 normalized fluorescence.
Take “CCGGCTGCCATGTGGTTTTAATAGCTAAGATTACTATATCGACG”: the binding signal is 3.15 log2 normalized fluorescence.
To “CCGGCTCAGACGTGGTATTAATAGCTAAGATTACTATATCGACG” belongs 1.39 log2 normalized fluorescence; to “CCGGCTGACCATCTGTATTAATAGCTAAGATTACTATATCGACG”, 1.1 log2 normalized fluorescence; to “CCGGCTGACACGTTAGATTAATAGCTAAGATTACTATATCGACG”, 2.59 log2 normalized fluorescence.
With “CCGGCTGACAAGCAGTATTAATAGCTAAGATTACTATATCGACG” the figure was -0.299 log2 normalized fluorescence.
With “CCGGCTGACTGGATGTATTAATAGCTAAGATTACTATATCGACG” the figure was -0.202 log2 normalized fluorescence; with “CCGGCTTTCACGTGGTATTAATAGCTAAGATTACTATATCGACG”, 3.41 log2 normalized fluorescence.
On to “CCGGCTGACACGTGGACTTAATAGCTAAGATTACTATATCGACG”, for which the binding signal is 3.07 log2 normalized fluorescence.
Regarding “CCGGCTGATCGCACGTATTAATAGCTAAGATTACTATATCGACG”, the binding signal was 0.308 log2 normalized fluorescence.
For “CCGGCTCACACGTCGTATTAATAGCTAAGATTACTATATCGACG”, the binding signal was 2.63 log2 normalized fluorescence.
“CCGGCGTTCACGTGGTATTAATAGCTAAGATTACTATATCGACG”: the binding signal is 3.37 log2 normalized fluorescence.
To “CCGGCTGAAGCGGGGTATTAATAGCTAAGATTACTATATCGACG” belongs 0.358 log2 normalized fluorescence; to “CCGGCTGAGACTCCGTATTAATAGCTAAGATTACTATATCGACG”, -0.692 log2 normalized fluorescence.
Consider “CCGGCAGACACGAGGTATTAATAGCTAAGATTACTATATCGACG”, for which the binding signal is 3.44 log2 normalized fluorescence.
For “CCGGCTGACACGTAACATTAATAGCTAAGATTACTATATCGACG”, the binding signal was 1.37 log2 normalized fluorescence.
To “CCGGCTGGCACGTGGGATTAATAGCTAAGATTACTATATCGACG” belongs 3.64 log2 normalized fluorescence; to “CCGGCTGACGATCTGTATTAATAGCTAAGATTACTATATCGACG”, -0.62 log2 normalized fluorescence.
Regarding “CCGGCCCGCCAAAGCATTTAATAGCTAAGATTACTATATCGACG”, the binding signal is 0.154 log2 normalized fluorescence.
With “CCGGCGGGCACGTGGGATTAATAGCTAAGATTACTATATCGACG” the figure was 3.48 log2 normalized fluorescence.
To “CCGGCTGACACGTGACTTTAATAGCTAAGATTACTATATCGACG” belongs 3.21 log2 normalized fluorescence; to “CCGGCATCCACGTGGTATTAATAGCTAAGATTACTATATCGACG”, 3.28 log2 normalized fluorescence; to “CCGGCGACCACGTGGTATTAATAGCTAAGATTACTATATCGACG”, 3.3 log2 normalized fluorescence.
To “CCGGCTGACACGTGGTTTTAATAGCTAAGATTACTATATCGACG” belongs 3.37 log2 normalized fluorescence.
Turning to “CCGGCTGACCGTGTGTATTAATAGCTAAGATTACTATATCGACG”, the binding signal was 1.49 log2 normalized fluorescence.
To “CCGGCTGGCACGTCGGATTAATAGCTAAGATTACTATATCGACG” belongs 1.33 log2 normalized fluorescence.
